# Laboratory results reported in PMC7862700, “An all-to-all approach to the identification of sequence-specific readers for epigenetic DNA modifications on cytosine”.
# Key:
# Assay in all cases: DAPPL (digital affinity profiling via proximity ligation, sequencing); 10 mM Tris-HCl pH 7.5, 50 mM NaCl, 1 mM DTT, 4% glycerol, room temperature, 30 min; GST-TFs on glutathione beads, 16-mer random dsDNA library, 0.1% formaldehyde crosslink after washing; high values mean tight binding
# Settings in all cases: protein: recombinant; tags: N-terminal GST; dsDNA, one strand shown
# FLI1 = biological target: T1, FLI1 (Homo sapiens, UniProt Q01543 1-452)
# T1 sequence: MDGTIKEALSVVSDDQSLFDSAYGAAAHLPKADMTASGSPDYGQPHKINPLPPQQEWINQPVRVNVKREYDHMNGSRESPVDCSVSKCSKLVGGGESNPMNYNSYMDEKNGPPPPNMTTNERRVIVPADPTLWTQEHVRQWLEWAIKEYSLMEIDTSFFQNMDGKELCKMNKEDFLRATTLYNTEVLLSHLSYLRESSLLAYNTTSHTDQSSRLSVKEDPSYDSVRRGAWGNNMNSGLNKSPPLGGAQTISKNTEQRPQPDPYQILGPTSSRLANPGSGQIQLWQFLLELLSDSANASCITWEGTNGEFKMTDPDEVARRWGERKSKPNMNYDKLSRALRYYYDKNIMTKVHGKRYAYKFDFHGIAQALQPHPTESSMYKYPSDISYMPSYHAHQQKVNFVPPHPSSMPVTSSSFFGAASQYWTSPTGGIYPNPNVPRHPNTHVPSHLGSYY
# Summary of the method: (§1)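 Human transcription factors were made in yeast as GST fusions, captured on glutathione beads and barcoded with DNA. With a tag-only sample included, the pool was incubated with 200 nmole of a random double-stranded 16-mer DNA library in Tris/NaCl/DTT/glycerol buffer at room temperature for 30 min, then crosslinked with 0.1% formaldehyde after washing, ligated by proximity, amplified and sequenced. For binding signal, each hexamer's read frequency for a factor is divided by its frequency for the tag-only sample.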
# ELK1 = biological target: T2, ELK1 (Homo sapiens, UniProt P19419 1-428)
# T2 sequence: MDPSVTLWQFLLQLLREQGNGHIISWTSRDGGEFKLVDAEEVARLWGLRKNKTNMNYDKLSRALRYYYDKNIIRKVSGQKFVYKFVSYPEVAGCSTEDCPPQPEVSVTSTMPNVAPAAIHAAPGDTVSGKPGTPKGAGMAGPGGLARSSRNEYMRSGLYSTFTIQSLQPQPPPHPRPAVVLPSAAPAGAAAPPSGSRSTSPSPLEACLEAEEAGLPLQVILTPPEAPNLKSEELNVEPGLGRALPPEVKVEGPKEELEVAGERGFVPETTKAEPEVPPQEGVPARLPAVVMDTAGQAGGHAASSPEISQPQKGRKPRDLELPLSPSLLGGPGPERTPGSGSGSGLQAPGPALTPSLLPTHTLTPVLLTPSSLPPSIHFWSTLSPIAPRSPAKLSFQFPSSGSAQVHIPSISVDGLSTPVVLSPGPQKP
# Summary of the method: as §1
# GABPA = biological target: T3, GABPA (Homo sapiens, UniProt Q06546 1-454)
# T3 sequence: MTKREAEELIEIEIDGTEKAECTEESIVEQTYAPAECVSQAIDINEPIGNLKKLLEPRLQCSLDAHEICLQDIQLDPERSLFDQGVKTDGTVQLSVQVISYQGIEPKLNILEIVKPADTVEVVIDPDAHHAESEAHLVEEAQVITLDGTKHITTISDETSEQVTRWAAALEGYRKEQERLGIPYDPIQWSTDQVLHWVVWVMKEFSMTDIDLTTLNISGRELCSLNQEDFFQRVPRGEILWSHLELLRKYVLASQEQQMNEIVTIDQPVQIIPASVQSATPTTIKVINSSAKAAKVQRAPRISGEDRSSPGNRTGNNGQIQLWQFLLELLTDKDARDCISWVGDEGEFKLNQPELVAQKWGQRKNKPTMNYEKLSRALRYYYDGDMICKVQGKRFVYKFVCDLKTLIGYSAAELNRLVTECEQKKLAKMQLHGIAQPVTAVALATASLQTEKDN
# Summary of the method: as §1
# ERG = biological target: T4, ERG (Homo sapiens, UniProt P11308 1-479)
# T4 sequence: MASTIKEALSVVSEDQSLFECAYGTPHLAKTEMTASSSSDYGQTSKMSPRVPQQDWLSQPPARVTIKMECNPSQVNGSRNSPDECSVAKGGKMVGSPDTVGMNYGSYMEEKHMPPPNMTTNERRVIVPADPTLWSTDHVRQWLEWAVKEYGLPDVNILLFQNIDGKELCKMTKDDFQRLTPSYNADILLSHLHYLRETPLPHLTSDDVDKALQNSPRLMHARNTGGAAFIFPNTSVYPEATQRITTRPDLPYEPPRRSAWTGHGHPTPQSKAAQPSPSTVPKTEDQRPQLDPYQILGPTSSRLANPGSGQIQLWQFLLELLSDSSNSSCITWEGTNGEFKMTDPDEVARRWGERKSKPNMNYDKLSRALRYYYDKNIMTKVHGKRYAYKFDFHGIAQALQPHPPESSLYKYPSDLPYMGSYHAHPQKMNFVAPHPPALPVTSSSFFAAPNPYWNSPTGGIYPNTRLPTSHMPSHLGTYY
# Summary of the method: as §1
# ELF1 = ELF1 (Homo sapiens, UniProt P32519 1-619)
# Chain of ELF1 (P32519 whole entry): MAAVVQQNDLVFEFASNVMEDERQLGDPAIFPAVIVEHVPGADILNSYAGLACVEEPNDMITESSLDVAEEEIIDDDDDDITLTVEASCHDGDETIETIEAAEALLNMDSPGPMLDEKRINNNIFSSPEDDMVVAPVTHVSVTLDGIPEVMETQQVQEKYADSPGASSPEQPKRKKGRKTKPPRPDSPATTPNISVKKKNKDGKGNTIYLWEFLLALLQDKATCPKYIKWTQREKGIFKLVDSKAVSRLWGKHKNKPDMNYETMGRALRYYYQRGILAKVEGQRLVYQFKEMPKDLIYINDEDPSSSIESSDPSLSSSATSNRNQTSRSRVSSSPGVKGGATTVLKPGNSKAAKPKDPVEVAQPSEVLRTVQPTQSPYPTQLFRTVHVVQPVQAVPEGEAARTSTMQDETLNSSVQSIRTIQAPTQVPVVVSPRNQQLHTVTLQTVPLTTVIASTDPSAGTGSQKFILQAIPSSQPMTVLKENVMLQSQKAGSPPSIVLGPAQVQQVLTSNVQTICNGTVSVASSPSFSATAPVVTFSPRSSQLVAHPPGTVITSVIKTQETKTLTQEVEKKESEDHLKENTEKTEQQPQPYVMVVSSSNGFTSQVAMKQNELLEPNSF
# Summary of the method: as §1
# EHF = biological target: T5, EHF (Homo sapiens, UniProt Q9NZC4 1-300)
# T5 sequence: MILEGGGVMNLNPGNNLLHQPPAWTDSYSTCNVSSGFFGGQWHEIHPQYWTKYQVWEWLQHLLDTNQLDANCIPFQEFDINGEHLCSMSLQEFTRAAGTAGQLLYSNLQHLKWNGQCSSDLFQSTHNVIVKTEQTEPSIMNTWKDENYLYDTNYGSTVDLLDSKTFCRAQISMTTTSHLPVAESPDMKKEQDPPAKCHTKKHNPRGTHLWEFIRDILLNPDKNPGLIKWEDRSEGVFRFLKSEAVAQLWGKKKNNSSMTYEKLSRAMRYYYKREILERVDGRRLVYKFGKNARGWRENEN
# Summary of the method: as §1
# SPI1 = SPI1 (Homo sapiens, UniProt P17947 1-270)
# Summary of the method: as §1
# SPIB = SPIB (Homo sapiens, UniProt Q01892 1-262)
# Chain of SPIB (Q01892 whole entry): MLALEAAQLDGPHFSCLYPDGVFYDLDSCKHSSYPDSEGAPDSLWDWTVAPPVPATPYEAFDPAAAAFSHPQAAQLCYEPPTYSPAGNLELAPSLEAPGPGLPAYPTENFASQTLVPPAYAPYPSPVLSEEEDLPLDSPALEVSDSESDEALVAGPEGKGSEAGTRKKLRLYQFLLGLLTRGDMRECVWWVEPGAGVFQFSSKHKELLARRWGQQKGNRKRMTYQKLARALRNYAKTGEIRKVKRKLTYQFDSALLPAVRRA
# Summary of the method: as §1
# ELK3 = biological target: T6, ELK3 (Homo sapiens, UniProt P41970 1-407)
# T6 sequence: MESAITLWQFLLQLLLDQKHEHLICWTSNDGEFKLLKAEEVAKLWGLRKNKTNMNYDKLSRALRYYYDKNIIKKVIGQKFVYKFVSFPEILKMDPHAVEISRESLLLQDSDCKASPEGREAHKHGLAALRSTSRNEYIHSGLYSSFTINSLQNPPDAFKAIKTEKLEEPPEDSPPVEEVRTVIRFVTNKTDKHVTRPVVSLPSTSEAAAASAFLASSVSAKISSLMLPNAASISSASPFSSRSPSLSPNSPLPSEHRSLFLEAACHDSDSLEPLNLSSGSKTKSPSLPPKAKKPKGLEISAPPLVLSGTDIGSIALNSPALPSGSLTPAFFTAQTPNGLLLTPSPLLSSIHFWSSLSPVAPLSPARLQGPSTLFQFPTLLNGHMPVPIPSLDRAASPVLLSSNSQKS
# Summary of the method: as §1
# FEV = biological target: T7, FEV (Homo sapiens, UniProt Q99581 1-238)
# T7 sequence: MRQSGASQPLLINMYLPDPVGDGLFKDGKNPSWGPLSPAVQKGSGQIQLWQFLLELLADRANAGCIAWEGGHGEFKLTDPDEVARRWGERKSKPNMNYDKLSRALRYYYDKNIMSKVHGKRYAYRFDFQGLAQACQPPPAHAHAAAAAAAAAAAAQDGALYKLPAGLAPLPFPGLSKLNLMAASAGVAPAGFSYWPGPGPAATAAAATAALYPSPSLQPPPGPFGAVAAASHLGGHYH
# Summary of the method: as §1
# ETV5 = ETV5 (Homo sapiens, UniProt P41161 1-510)
# Chain of ETV5 (P41161 whole entry): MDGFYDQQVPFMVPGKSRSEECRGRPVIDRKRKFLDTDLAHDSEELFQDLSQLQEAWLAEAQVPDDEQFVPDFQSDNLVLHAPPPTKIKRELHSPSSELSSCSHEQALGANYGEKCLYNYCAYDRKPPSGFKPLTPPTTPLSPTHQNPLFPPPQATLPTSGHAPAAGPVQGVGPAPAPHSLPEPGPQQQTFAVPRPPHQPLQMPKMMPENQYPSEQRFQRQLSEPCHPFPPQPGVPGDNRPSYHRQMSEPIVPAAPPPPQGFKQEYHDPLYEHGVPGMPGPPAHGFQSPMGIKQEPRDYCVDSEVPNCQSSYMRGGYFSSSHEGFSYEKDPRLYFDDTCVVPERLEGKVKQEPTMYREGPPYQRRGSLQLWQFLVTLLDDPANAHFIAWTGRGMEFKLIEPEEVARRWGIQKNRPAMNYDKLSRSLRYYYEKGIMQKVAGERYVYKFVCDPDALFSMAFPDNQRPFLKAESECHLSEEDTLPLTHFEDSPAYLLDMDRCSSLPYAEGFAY
# Summary of the method: as §1
# SPIC = biological target: T8, SPIC (Homo sapiens, UniProt Q8N5J4 1-248)
# T8 sequence: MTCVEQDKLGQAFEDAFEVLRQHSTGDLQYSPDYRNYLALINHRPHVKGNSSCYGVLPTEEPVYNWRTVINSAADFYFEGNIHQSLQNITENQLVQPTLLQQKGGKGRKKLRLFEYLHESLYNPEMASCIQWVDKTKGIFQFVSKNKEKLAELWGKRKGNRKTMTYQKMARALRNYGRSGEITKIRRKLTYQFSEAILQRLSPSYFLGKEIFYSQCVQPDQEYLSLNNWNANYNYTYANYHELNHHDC
# Summary of the method: as §1
# ELF4 = ELF4 (Homo sapiens, UniProt Q99607 1-663)
# Chain of ELF4 (Q99607 whole entry): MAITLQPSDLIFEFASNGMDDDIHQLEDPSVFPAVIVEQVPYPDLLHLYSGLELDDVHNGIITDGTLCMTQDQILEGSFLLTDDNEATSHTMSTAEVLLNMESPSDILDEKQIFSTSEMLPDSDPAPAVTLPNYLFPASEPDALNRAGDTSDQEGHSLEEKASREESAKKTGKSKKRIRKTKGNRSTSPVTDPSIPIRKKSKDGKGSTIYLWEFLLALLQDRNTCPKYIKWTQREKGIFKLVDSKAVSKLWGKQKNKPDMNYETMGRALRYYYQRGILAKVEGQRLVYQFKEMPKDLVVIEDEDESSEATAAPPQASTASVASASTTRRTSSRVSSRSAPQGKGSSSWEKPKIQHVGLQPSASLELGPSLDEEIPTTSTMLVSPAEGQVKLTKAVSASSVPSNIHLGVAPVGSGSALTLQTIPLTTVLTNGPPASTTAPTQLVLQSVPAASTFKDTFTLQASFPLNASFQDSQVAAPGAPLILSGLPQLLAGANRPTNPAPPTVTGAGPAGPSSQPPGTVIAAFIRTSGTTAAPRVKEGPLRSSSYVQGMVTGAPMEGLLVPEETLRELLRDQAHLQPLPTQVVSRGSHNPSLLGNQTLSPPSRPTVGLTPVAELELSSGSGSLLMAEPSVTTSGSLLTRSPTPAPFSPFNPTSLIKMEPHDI
# Summary of the method: as §1
# ELK4 = biological target: T9, ELK4 (Homo sapiens, UniProt P28324-2 1-405)
# T9 sequence: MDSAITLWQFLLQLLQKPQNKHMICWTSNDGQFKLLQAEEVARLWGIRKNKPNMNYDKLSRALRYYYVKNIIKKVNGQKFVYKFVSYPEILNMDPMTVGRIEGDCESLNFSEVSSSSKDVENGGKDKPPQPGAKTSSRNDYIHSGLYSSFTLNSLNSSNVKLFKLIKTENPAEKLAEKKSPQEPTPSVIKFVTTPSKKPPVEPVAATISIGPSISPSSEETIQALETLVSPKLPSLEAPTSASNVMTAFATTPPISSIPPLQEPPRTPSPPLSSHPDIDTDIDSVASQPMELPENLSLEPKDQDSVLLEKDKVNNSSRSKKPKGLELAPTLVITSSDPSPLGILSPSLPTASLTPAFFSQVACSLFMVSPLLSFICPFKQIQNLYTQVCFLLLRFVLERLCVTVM
# Summary of the method: as §1
# ETV2 = biological target: T10, ETV2 (Homo sapiens, UniProt O00321 1-342)
# T10 sequence: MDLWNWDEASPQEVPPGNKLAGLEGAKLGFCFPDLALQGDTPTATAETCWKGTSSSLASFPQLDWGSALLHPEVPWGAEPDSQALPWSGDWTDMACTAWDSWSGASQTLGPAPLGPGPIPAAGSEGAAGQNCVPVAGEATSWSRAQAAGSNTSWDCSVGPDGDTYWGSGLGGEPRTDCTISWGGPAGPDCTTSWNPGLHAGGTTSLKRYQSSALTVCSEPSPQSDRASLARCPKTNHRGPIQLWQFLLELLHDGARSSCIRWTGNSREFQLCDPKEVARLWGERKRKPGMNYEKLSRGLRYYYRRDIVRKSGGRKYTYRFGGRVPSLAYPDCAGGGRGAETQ
# Summary of the method: as §1
# ELF3 = biological target: T11, ELF3 (Homo sapiens, UniProt P78545 1-371)
# T11 sequence: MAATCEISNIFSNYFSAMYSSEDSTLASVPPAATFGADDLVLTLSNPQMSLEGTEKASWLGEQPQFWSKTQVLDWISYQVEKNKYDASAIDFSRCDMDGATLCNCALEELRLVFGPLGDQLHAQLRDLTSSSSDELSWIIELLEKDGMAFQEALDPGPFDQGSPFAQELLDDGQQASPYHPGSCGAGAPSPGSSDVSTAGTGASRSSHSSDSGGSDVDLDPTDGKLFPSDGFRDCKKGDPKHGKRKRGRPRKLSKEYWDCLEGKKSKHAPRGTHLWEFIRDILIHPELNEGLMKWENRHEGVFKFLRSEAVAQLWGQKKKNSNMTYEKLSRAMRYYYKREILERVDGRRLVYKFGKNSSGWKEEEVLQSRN
# Summary of the method: as §1
# ETV1 = ETV1 (Homo sapiens, UniProt P50549 1-477)
# Chain of ETV1 (P50549 whole entry): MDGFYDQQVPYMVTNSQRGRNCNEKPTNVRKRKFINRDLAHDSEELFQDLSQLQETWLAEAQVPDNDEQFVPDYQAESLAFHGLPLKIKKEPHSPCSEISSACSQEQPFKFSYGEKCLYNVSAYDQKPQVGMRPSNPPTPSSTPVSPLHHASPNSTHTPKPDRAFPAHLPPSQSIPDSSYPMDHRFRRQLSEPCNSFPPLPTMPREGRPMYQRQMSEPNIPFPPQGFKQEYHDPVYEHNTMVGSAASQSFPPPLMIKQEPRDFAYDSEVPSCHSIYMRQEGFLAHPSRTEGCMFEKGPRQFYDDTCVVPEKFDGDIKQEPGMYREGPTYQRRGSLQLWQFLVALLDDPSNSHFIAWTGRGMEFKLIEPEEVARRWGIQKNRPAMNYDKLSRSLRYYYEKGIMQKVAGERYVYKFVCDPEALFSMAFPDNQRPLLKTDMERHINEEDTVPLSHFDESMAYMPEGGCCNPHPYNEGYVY
# Summary of the method: as §1
# CRX = CRX (Homo sapiens, UniProt O43186 1-299)
# Chain of CRX (O43186 whole entry): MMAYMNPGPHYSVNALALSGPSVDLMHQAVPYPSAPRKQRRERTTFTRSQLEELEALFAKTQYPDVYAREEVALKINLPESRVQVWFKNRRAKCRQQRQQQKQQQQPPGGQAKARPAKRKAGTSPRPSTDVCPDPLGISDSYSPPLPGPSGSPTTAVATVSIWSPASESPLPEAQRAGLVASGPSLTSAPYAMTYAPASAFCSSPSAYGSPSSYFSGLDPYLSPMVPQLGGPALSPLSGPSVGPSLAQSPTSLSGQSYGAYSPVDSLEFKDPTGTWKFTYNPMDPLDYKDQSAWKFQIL
# Summary of the method: as §1
sequence,measurement,setting,value
CCACAT,binding signal,FLI1,"1.2 fold enrichment (6-mer frequency, TF over GST control)"
same,binding signal,ELK1,"1.3 fold enrichment (6-mer frequency, TF over GST control)"
same,binding signal,GABPA,"1.12 fold enrichment (6-mer frequency, TF over GST control)"
same,binding signal,ERG,"1.15 fold enrichment (6-mer frequency, TF over GST control)"
same,binding signal,ELF1,"1.25 fold enrichment (6-mer frequency, TF over GST control)"
same,binding signal,EHF,"1.21 fold enrichment (6-mer frequency, TF over GST control)"
same,binding signal,SPI1,"1.07 fold enrichment (6-mer frequency, TF over GST control)"
same,binding signal,SPIB,"1.16 fold enrichment (6-mer frequency, TF over GST control)"
same,binding signal,ELK3,"1.14 fold enrichment (6-mer frequency, TF over GST control)"
same,binding signal,FEV,"1.27 fold enrichment (6-mer frequency, TF over GST control)"
same,binding signal,ETV5,"1.17 fold enrichment (6-mer frequency, TF over GST control)"
same,binding signal,SPIC,"1.29 fold enrichment (6-mer frequency, TF over GST control)"
same,binding signal,ELF4,"1.21 fold enrichment (6-mer frequency, TF over GST control)"
same,binding signal,ELK4,"1.28 fold enrichment (6-mer frequency, TF over GST control)"
same,binding signal,ETV2,"1.17 fold enrichment (6-mer frequency, TF over GST control)"
same,binding signal,ELF3,"1.17 fold enrichment (6-mer frequency, TF over GST control)"
same,binding signal,ETV1,"1.21 fold enrichment (6-mer frequency, TF over GST control)"
CGTTAT,binding signal,FLI1,"1.14 fold enrichment (6-mer frequency, TF over GST control)"
same,binding signal,ELK1,"1.11 fold enrichment (6-mer frequency, TF over GST control)"
same,binding signal,GABPA,"1.11 fold enrichment (6-mer frequency, TF over GST control)"
same,binding signal,ERG,"1.1 fold enrichment (6-mer frequency, TF over GST control)"
same,binding signal,ELF1,"1.17 fold enrichment (6-mer frequency, TF over GST control)"
same,binding signal,EHF,"1.07 fold enrichment (6-mer frequency, TF over GST control)"
same,binding signal,SPI1,"1.11 fold enrichment (6-mer frequency, TF over GST control)"
same,binding signal,SPIB,"1.16 fold enrichment (6-mer frequency, TF over GST control)"
same,binding signal,ELK3,"1.26 fold enrichment (6-mer frequency, TF over GST control)"
same,binding signal,FEV,"1.03 fold enrichment (6-mer frequency, TF over GST control)"
same,binding signal,ETV5,"1.15 fold enrichment (6-mer frequency, TF over GST control)"
same,binding signal,SPIC,"1.23 fold enrichment (6-mer frequency, TF over GST control)"
same,binding signal,ELF4,"1.16 fold enrichment (6-mer frequency, TF over GST control)"
same,binding signal,ELK4,"1.15 fold enrichment (6-mer frequency, TF over GST control)"
same,binding signal,ETV2,"1.21 fold enrichment (6-mer frequency, TF over GST control)"
same,binding signal,ELF3,"1.04 fold enrichment (6-mer frequency, TF over GST control)"
same,binding signal,CRX,"1.05 fold enrichment (6-mer frequency, TF over GST control)"
